# Screening data as filed in PubChem BioAssay.
# Pf growth 48h = P. falciparum growth inhibition at 48 hours (one generation). 5.9% of 310,000 active. P. falciparum luciferase growth in erythrocytes, 48 h. Potency, µM (highest dose often 28.7 µM), without a hit: at the highest dose activity change, negative = inhibition, hits mostly inhibitors. AID 504832; also: potency is read from the fitted curve at half-maximal effect; % is scaled to controls: 0 for no effect and ±100 for the full control effect
#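 Firefly luciferase activity from engineered P. falciparum reports growth; inhibitors lower the luminescent signal. Cultures contained 2% hematocrit erythrocytes at 0.1% final parasitemia.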
# NS1 inh = influenza NS1 inhibition; Potency, µM (top dose mostly 46.1 µM), for the others: at the top dose activity, positive = more growth; 0.4% of 270,000 active; AID 2326; calls by dose curve; also: potency is read from the fitted curve at half-maximal effect; actives are rising curves; nearly all actives have a fitted effect of over 50% in size
#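 A cell-based growth assay was used: compounds that relieve NS1-induced slow growth of budding yeast raise OD600. Assay medium was yeast nitrogen base with ammonium sulphate and -URA supplement, pH 6.0, with 2% galactose.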
# Giardia FBPA inh = blocks Giardia fructose-bisphosphate aldolase activity. 0.71% of 290,000 active. Potency, µM (doses to about 59.6 µM), for inactives: top-dose activity, negative = inhibition, hits mostly inhibitors. A8B2U2. purified Giardia FBPA; also: potency is read from the fitted curve at half-maximal effect; % is scaled to controls: 0 for no effect and ±100 for the full control effect; nearly all actives have a fitted effect of over 55% in size
# Target sequence (A8B2U2 whole entry, looked up): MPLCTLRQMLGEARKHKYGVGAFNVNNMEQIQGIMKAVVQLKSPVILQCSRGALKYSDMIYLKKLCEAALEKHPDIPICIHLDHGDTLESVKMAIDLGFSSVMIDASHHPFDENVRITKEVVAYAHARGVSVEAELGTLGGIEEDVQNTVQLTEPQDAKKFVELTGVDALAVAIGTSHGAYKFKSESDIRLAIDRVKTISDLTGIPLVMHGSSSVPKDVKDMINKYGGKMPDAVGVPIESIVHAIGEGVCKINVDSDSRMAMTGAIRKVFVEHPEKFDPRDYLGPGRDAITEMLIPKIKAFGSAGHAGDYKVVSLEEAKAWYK
#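 40 nM FBPA preincubated 10 min at RT with compound (up to 57.5 uM final), then substrate plus GAPDH/TPI/NAD/arsenate coupling and diaphorase/resazurin added. Fluorescence read after 20 min at RT, 525/598 nm.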
# Shiga inhibitor = Shiga toxin inhibition | Vero cells, Shiga toxin protein synthesis inhibition reporter | inhibition, % at 38.7 µM | 9.2% of 290,000 active; in the data active = inhibition mostly above about 28%, no sharp cut-off; inactive = mostly below about 43%; also: 0% is about no effect
# Pf growth 96h = inhibits malaria parasite growth, 96 h. P. falciparum luciferase reporter growth, 96 h. Potency, µM (highest dose often 28.7 µM), without a hit: top-dose activity change, negative = inhibition, hits mostly inhibitors. 6.9% of 320,000 active; also: potency is read from the fitted curve at half-maximal effect; % is scaled to controls: 0 for no effect and ±100 for the full control effect
#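 Plates of compound plus infected erythrocytes (2% hematocrit, 0.05% parasitemia final) incubate 96 hours, 37 C, 5% CO2. Detection reagent added; reduced luminescence from the parasites' luciferase reporter flags inhibition.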
# CHX counter = affects cycloheximide protein synthesis inhibition readout, counter-screen; cell reporter, cycloheximide protein synthesis inhibition counterscreen; max response, %; 12% of 300,000 active; in the data active = max response mostly above about 13%, no sharp cut-off; inactive = mostly below about 14%; also: read at 38.3 µM for the half of the compounds with a filed dose; 0% is about no effect
# The depositor's hits bear a star; i = inactive; u = inconclusive; x = no result shown; [ ] = dose if it differs, or a comment. An excerpt weighted towards active compounds, which were near 21% of everything screened. Unless noted, calls follow the shape of the dose curve; as a rule, active = well fitted curve in the direction sought with a large enough effect; inconclusive = small, poorly fitted or top-dose-only effect, or another doubt; inactive = no such curve, though single readings can be large; an effect the other way counts as inactive or inconclusive.
SMILES,Pf growth 48h,NS1 inh,Giardia FBPA inh,Shiga inhibitor,Pf growth 96h,CHX counter
C=C(C)C(O)/C=C/c1ccc(C)cc1 (configuration not stated),x,x,-3%[12.9 µM],x,x,x
Cc1ccc(-c2nc(N)sc2C)cc1,15%,x,-7%,33*,58%,15*
O=C1[C@H]2[C@H]3[C@H](O)[C@H](O)C/C(=N/OC[C@@H](O)COCc4ccco4)[C@@H]3CC[C@@H]2C(=O)N1c1cccc(Oc2ccccc2)c1,x,x,0%[12.9 µM],x,x,x
O=C(CSc1nnc(C2CC2)n1C1CC1)Nc1cccc(Br)c1,u,x,x,x,10%,x
Cc1noc(C)c1C1(O)CCCCCCCCCCC1,-24%,3%,13%,-5,u,-1
CCCCCCC(=O)O[C@H]1CC[C@H]2[C@@H]3CCC4CC(=O)C=C(C)[C@]4(C)[C@H]3CC[C@]12C (some centres not stated),4.8µM*,x,x,x,6.7µM*,x
CCOC(=O)C1CCN(C(=O)c2cccs2)CC1,0%,2%,5%,5,-2%,-2
COc1cccc([C@@H]2Oc3ccc(OC)cc3C[C@H]2OC(=O)NS(=O)(=O)c2ccc(C)cc2)c1,x,x,-7%,x,x,x
CCCCc1ccc(N=N/C(C(=O)Nc2ccccc2OC)=C(/C)O)cc1,11%,4%,5%,7,0%,-2
COc1ccc(N2CCN(C(=O)CCc3ccccc3OC)CC2)cc1,x,-8%,-4%,5,-14%,-3
O=C(C1CCN(c2ncnc3c2nc2n3CCCCC2)CC1)N1CCN(c2cccc(Cl)c2)CC1,0%,1%,-7%,-9,-20%,17
Cc1ccc(NC(=O)CCNC(=O)c2ccc(Cl)cc2)cc1C,3%,-4%,-9%,-4,8%,-2
C=CCNC(=O)C1CC(=O)N(c2ccc(OCC(=O)Nc3ccccc3)cc2)C1 (configuration not stated),144%,1%,3%,48*,x,30*
CCCn1nnc(NC(=O)C(C)C)n1,-14%,3%,5%,27,0%,-1
Cc1scc(C(=O)N/N=C/c2ccc([N+](=O)[O-])o2)c1C,4.1µM*,-21%,x,6,1.7µM*,0
CCOC(=O)C1CCN(c2ccc(-c3cccs3)nn2)CC1,25%,-9%,3%,99*,47%,37*
O=C(NCc1ccc(F)cc1)c1noc2c1CCCCC2,31%,-17%,4%,32,u,21*
COc1cccc(C(=O)N2CCN(Cc3ccc4c(c3)OCO4)CC2)c1OC,2%,-1%,-18%,-19,-22%,-3
O=c1nc(/C=C/c2ccc(O)c(O)c2)oc2ccccc12,26%,-1%,-16%,38,23%,25*
C[N+]1(C)[C@@H]2CC[C@H]1CC(OC(=O)C(c1ccccc1)c1ccccc1)C2 (some centres not stated),2.3µM*,-1%,7%,19,3.3µM*,-1
CC(C)(C)NC(=O)Cn1c(=O)oc2cc(S(=O)(=O)N3CCc4ccccc43)ccc21,x,u,-1%,-7,1.5µM*,-1
Cc1nnc(NC(=O)CSc2ncnc3c2cnn3-c2ccccc2C)s1,4%,-7%,10%,2,59%,2
CCCCC(=O)c1ccc(O)cc1,32%,6%,4%,42,x,15*
CN(C)CCCNc1ncnc2oc(-c3ccccc3)c(-c3ccccc3)c12,17µM*,7%,2%,-13,13µM*,-5
O=C(c1ccc(CSc2nc3ccncc3[nH]2)cc1)N1CCN(c2cccc(Cl)c2)CC1,u,-6%,3%,12,u,-4
SMILES,Pf growth 48h,NS1 inh,Giardia FBPA inh,Shiga inhibitor,Pf growth 96h,CHX counter
CCC(C)[C@@H](N)C(=O)N/N=C/c1ccc2ncccc2c1 (some centres not stated),u,5%,0%,13,12µM*,6
Nc1cc2nn(-c3ccccc3)nc2cc1Cl,i,x,u,141*,-13%,32*
O=C(c1ccc(CSc2nc3ccncc3[nH]2)cc1)N1CCCCCC1,-28%,2%,0%,39,-19%,18*
NC(=O)C1CC(=O)N(c2ccc(OCc3ccc(Cl)cc3)cc2)C1 (configuration not stated),166%,-4%,2%,79*,-61%,50*
CCCCOCCCn1c(N)c(C(=O)OCCOC)c2nc3ccccc3nc21,u,-22%,-30%,2,10µM*,4
COCC(=O)Nc1cc(C(=O)Nc2ccccc2)ccc1Cl,65%,-34%,-5%,107*,191%,36*
S=C(Nc1ccccc1Cl)NC1CCCCCC1,-18%,-53%,-1%,63*,0%,18*
CCCCn1cnc2c(sc3nc4c(cc32)CSC(C)(C)C4)c1=O,150%,4%,0%,55*,218%,78*
CCCC(C)NC(=O)COc1ccc(S(=O)(=O)N2CCCC2)cc1 (configuration not stated),u,-3%,1%,30,43%,-3
COc1cc2cc[n+]3cc4c(OC)c(OC)ccc4cc3c2cc1OC,x,x,-24%,x,x,x
Cc1ccc(C(=O)CCS(=O)(=O)c2ccc(F)cc2)cc1,0%,-3%,7%,26*,2%,25*
O=C(Nc1ccc(F)cc1F)c1noc2c1CCC2,u,-1%,-4%,59*,37%,35*
Cn1c(=O)oc2cc(S(=O)(=O)N3CCc4ccccc43)ccc21,u,0%,2%,17,16%,9
Cc1nnc(SC(C)C(=O)Nc2ncc(Cl)cc2Cl)n1Cc1ccccc1 (configuration not stated),u,9%,6%,-13,2.1µM*,-7
CC1CCc2c(sc3nc(CSc4nnnn4C)[nH]c(=O)c23)C1 (configuration not stated),19%,-3%,0%,26,33%,18*
COc1ccccc1NC(=S)NC1CCCCCCCCCCC1,1.5µM*,2%,0%,9,u,1
O=c1c2ccccc2nc(/C=C/c2ccc(O)cc2)n1-c1ccc(O)cc1,u,-1%,12%,-4,-3%,0
Cc1ccc(S(=O)(=O)N2CCCCC2C)cc1[N+](=O)[O-] (configuration not stated),-1%,-1%,7%,-5,-32%,2
C/C1=C\[C@@H](C)C/C=C/[C@H]2[C@@H]3O[C@]3(C)[C@@H](C)[C@H]3[C@H](Cc4c[nH]c5ccccc45)NC(=O)[C@]32C(=O)/C=C/C(=O)[C@@H]1O,0.29µM*,1%,-10%,-1,59%,1
C[C@]12CCC(=O)CC1CCC1C2CC[C@]2(C)C(OC(=O)CCC(=O)O)CCC12 (some centres not stated),19%,1%,4%,-15,22%,-3
O=C(O)[C@H]1[C@H](C(=O)O)[C@H](C(=O)O)C[C@@H]1C(=O)O,x,-2%,x,x,x,x
N=c1c2c(-c3ccccc3)c(-c3ccccc3)n(Cc3ccco3)c2ncn1CCCn1ccnc1,1.9µM*,-2%,9%,-3,u,-6
